Molecules are shown by their SMILES. “And” between values parts separate entries of the source, which are not always exact repeats. Equal entries are not always repeated. Inconclusive results are not listed. A call without a number means that no potency is given here. The source made the active and inactive calls. Unless noted, calls come from the whole dose curve.
Potency is the fitted concentration of half-maximal effect.

One assay is described as follows: qHTS assay to identify small molecule antagonists of the sonic hedgehog signaling (Shh) pathway - cell viability counter screen (AID 1259367; active = well fitted cell-killing curve with a large enough effect in the repeat runs; note: nearly all actives have a fitted effect of over 55% in size). The note with it: NIH/3T3 Gli1-Luc viability, CellTiter-Fluor, 24 h; series mostly up to 92.4 µM. The method, boiled down:
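Viability was read by CellTiter-Fluor fluorescence in the same wells, reagent added 23 hr into compound treatment and incubated 1 hr at 37C. The 3T3 Gli1-Luc reporter cells (2,000/well) received conditioned medium after compound and ran 24 hr.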
As for `CC(Cc1ccc(C(C)(C)C)cc1)CN1C[C@@H](C)O[C@@H](C)C1` (stereo partly specified), the Potency result was “inactive”. The same measure, in the same setting: with `Oc1ccc2ccc3cccc4ccc1c2c34` the entry was “inactive”; with `CCOP(=S)(OCC)OC(Cl)C(Cl)(Cl)Cl` (stereo unspecified), “inactive”; with `CCOc1cc(C(C)(C)C)ccc1C1COC(c2c(F)cccc2F)=N1` (stereo unspecified), “inactive”. The same measure, in the same setting: the result for `C=CCC1=C(C)C(OC(=O)C2C(C=C(C)C)C2(C)C)CC1=O` (stereo unspecified) reads “inactive”; that for `[Cd+2].[Cl-].[Cl-]`, 3.89 µM (active) and 9.69 µM (active); that for `CN(C)C(=S)[S-].CN(C)C(=S)[S-].[Cu+2]`, 3.33 µM (active). The same measure, in the same setting: the result for `COc1ccc(N)cc1N` reads 15.8 µM (active) and 33 µM (active); that for `CC1(C)C(/C=C(\Cl)C(F)(F)F)C1C(=O)OC(C#N)c1cccc(Oc2ccccc2)c1` (stereo unspecified), “inactive”; that for `Oc1ccc(C(c2ccc(O)cc2)(C(F)(F)F)C(F)(F)F)cc1`, “inactive”.

`Cl/C=C\CCl`: the Potency result was “inactive”.

On to `ClC(Cl)=C(Cl)Cl`, for which the Potency result was “inactive”. The same measure, in the same setting: the result for `O=C(CBr)c1ccc(O)cc1` reads “inactive”; that for `CCCOCC(=Nc1ccc(Cl)cc1C(F)(F)F)n1ccnc1`, 54.4 µM (active); that for `OC(Cc1ccccc1Cl)(Cn1cncn1)C1(Cl)CC1` (stereo unspecified), “inactive”. Still for that read-out and setting: the result for `N#Cc1ccccc1Cl` reads “inactive”; that for `N#CNC#N`, “inactive”.

Consider `CCN`, for which the Potency result was “inactive”.

With `CC(=O)OC1(c2ccccc2)CCN(CCc2ccccc2)CC1`, the Potency entry is “inactive”. The same measure, in the same setting: the result for `O=C(O)C1C2CCC(O2)C1C(=O)O` (stereo unspecified) reads 31 µM (active); that for `Cc1cc(C(C)(C)c2cc(C)c(O)c(C)c2)cc(C)c1O`, “inactive”.

Take `CC1(C)[C@H](C(=O)O[C@H](C#N)c2cccc(Oc3ccccc3)c2)[C@@H]1/C=C(\Cl)C(F)(F)F`: the Potency entry was “inactive”.

As to `CC(C)CC(C)Nc1ccc(Nc2ccccc2)cc1` (stereo unspecified), the Potency was 16.9 µM (active).

Regarding `Brc1c(Br)c(Br)c(Oc2c(Br)c(Br)c(Br)c(Br)c2Br)c(Br)c1Br`, the viability change, negative = cytotoxic was 4.4% [at 19 µM] (inactive). As to `BrC(Br)Br`, the Potency entry is “inactive”.

Turning to `CSCCCN=C=S`, the Potency entry was “inactive”.

For `Clc1ccc(C(Cl)(Cl)Cl)c(Cl)c1`, the Potency result is “inactive”. Same read-out and setting: with `O=[N+]([O-])O.O=[N+]([O-])O.[Cd]` the figure was 15.4 µM (active); with `CN(C)S(=O)(=O)N(SC(F)(Cl)Cl)c1ccccc1`, 12.2 µM (active). Same read-out and setting: the result for `c1cc[c]([Sb]([c]2ccccc2)[c]2ccccc2)cc1` reads “inactive”; that for `CC(C)[C@H](C(=O)OC(C#N)c1cccc(Oc2ccccc2)c1)c1ccc(OC(F)F)cc1` (stereo partly specified), “inactive”. For `c1ccc(OCC2CO2)cc1` (stereo unspecified), the Potency result is “inactive”.

Take `[Hg+2].[I-].[I-]`: the Potency was 4.33 µM (active).

A short description of another assay: qHTS assay to identify small molecule agonists of the sonic hedgehog signaling (Shh) pathway (AID 1259368).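 For activity change: NIH/3T3-derived 3T3Gli1-Luc cells carrying a stable Gli1-driven firefly luciferase reporter.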 Note: nearly all actives have a fitted effect of over 15% in size. The following applies: NIH/3T3 Gli1-Luc reporter, luciferase, 24 h; series mostly up to 92.4 µM. The method, boiled down: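 Hedgehog pathway agonism scored by increased firefly luciferase luminescence in 3T3Gli1-Luc cells treated 24 hr at 37 C; detection used a 30 min room-temperature reagent incubation.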
For orientation: In qHTS, concentration-response curves come from the screen itself.
As to `CC(Cc1ccc(C(C)(C)C)cc1)CN1C[C@@H](C)O[C@@H](C)C1` (stereo partly specified), the Potency entry was “inactive”.

For the compound `Oc1ccc2ccc3cccc4ccc1c2c34`, the Potency entry is “inactive”. The same measure, in the same setting: with `CCOP(=S)(OCC)OC(Cl)C(Cl)(Cl)Cl` (stereo unspecified) the entry was “inactive”; with `CCOc1cc(C(C)(C)C)ccc1C1COC(c2c(F)cccc2F)=N1` (stereo unspecified), “inactive”; with `C=CCC1=C(C)C(OC(=O)C2C(C=C(C)C)C2(C)C)CC1=O` (stereo unspecified), “inactive”.

Take `[Cd+2].[Cl-].[Cl-]`: the Potency result was “inactive”. Turning to `CN(C)C(=S)[S-].CN(C)C(=S)[S-].[Cu+2]`, the activity change is -10.5% [at 18.9 µM, hits give high values] (inactive). Regarding `COc1ccc(N)cc1N`, the Potency result is “inactive”. The same measure, in the same setting: with `CC1(C)C(/C=C(\Cl)C(F)(F)F)C1C(=O)OC(C#N)c1cccc(Oc2ccccc2)c1` (stereo unspecified) the entry was “inactive”.

Take `O=C1NCN(c2ccccc2)C12CCN(CC1COc3ccccc3O1)CC2` (stereo unspecified): the Potency result is “inactive”.

On to `Oc1ccc(C(c2ccc(O)cc2)(C(F)(F)F)C(F)(F)F)cc1`, for which the Potency result is “inactive”.

As for `Oc1ccc(C2(c3ccc(O)cc3)CCCCC2)cc1`, the Potency entry was “inactive”.

Regarding `Cl/C=C\CCl`, the Potency result was “inactive”. For the compound `ClC(Cl)=C(Cl)Cl`, the Potency result was “inactive”. Still for that read-out and setting: with `O=C(CBr)c1ccc(O)cc1` the entry was “inactive”.

Regarding `CCCOCC(=Nc1ccc(Cl)cc1C(F)(F)F)n1ccnc1`, the Potency result was “inactive”.

`OC(Cc1ccccc1Cl)(Cn1cncn1)C1(Cl)CC1` (stereo unspecified): the Potency entry is “inactive”. Still for that read-out and setting: the result for `N#Cc1ccccc1Cl` reads “inactive”.

Turning to `N#CNC#N`, the Potency entry was “inactive”. On the same count and under the same terms, the result for `CCN` reads “inactive”; that for `CC(=O)OC1(c2ccccc2)CCN(CCc2ccccc2)CC1`, “inactive”; that for `O=C(O)C1C2CCC(O2)C1C(=O)O` (stereo unspecified), “inactive”.

With `Cc1cc(C(C)(C)c2cc(C)c(O)c(C)c2)cc(C)c1O`, the Potency result was “inactive”. Consider `CC1(C)[C@H](C(=O)O[C@H](C#N)c2cccc(Oc3ccccc3)c2)[C@@H]1/C=C(\Cl)C(F)(F)F`, for which the Potency entry is “inactive”. Still for that read-out and setting: with `CC(C)CC(C)Nc1ccc(Nc2ccccc2)cc1` (stereo unspecified) the entry was “inactive”.

In the case of `Brc1c(Br)c(Br)c(Oc2c(Br)c(Br)c(Br)c(Br)c2Br)c(Br)c1Br`, the activity change is 0.699% [at 18.9 µM, hits give high values] (inactive). Consider `CN(C)c1ccc(N=Nc2ccccc2)cc1`, for which the Potency was 1.72 µM (active). Still for that read-out and setting: the result for `BrC(Br)Br` reads “inactive”; that for `CSCCCN=C=S`, “inactive”; that for `Clc1ccc(C(Cl)(Cl)Cl)c(Cl)c1`, “inactive”. The same measure, in the same setting: the result for `O=[N+]([O-])O.O=[N+]([O-])O.[Cd]` reads “inactive”. The same measure, in the same setting: with `CN(C)S(=O)(=O)N(SC(F)(Cl)Cl)c1ccccc1` the entry was “inactive”; with `c1cc[c]([Sb]([c]2ccccc2)[c]2ccccc2)cc1`, “inactive”; with `CC(C)[C@H](C(=O)OC(C#N)c1cccc(Oc2ccccc2)c1)c1ccc(OC(F)F)cc1` (stereo partly specified), “inactive”. `c1ccc(OCC2CO2)cc1` (stereo unspecified): the Potency result was “inactive”. For the compound `[Cl][Sb]([Cl])[Cl]`, the Potency entry is “inactive”. Still for that read-out and setting: the result for `CCOP(=S)(OCC)SCS(=O)(=O)C(C)(C)C` reads “inactive”; that for `[Hg+2].[I-].[I-]`, “inactive”.
